Screening results from PubChem BioAssay.
A selection: hits, their analogues and other compounds. The true share with any hit is near 2.3%.
HIF-2a block = inhibitors of HIF-2a; 786-0 RCC cells HIF-2a reporter, luciferase luminescence, overnight; 360,000 tested, 0.72% active; AID 624352; inhibition, % at 18.8 µM;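 active = inhibition of the luminescence signal of 40% or more relative to plate controls, in a single-dose primary screen at 18.75 µM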
LGR2 inh = blocks bursicon-induced cAMP signaling via Drosophila LGR2; HEK293 LGR2, CRE-luciferase, bursicon-stimulated, 4 h; inhibition, % at 9.99 µM; 380,000 tested, 0.35% active; AID 720647;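 active = drop in luminescence signal, shown as inhibition above about 50% in the replicate tests, limit read from the data, passing the limit was not always enough; inconclusive = probably only some replicates passing the limit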;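 note: agonist challenge used bursicon conditioned medium at about half maximal strength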
TWEAK-Fn14 inh = TWEAK-Fn14 signaling inhibition. TWEAK-stimulated Fn14 reporter cells, luciferase luminescence, 8 h. inhibition, % at 10 µM. 360,000 tested, 2% active; in the data active = inhibition above about 50%
iPSC survival up = increases survival of single human iPS cells; hiPSC single-cell survival, ATPlite luminescence; 100% = ROCK inhibitor wells, 0% = DMSO; 360,000 tested, 0.044% active; survival enhancement, % at 20 µM; in the data active = survival enhancement above about 18%;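 note: cells exposed to compounds for 16 hours before the ATP read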
KKLEB cytotox = CF airway cell cytotoxicity counter-screen | KKLEB CF airway cells viability, ATPlite luminescence, overnight; stronger effect = lower value; cells stimulated with P. aeruginosa culture filtrate | activity change (cytotoxicity), % at 5 µM | 360,000 tested, 0.36% active;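 active = corrected activity change at or below -50% at 5 µM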
CF NFkB inh = blocks PAF-induced NF-kB reporter in cystic fibrosis cells. KKLEB NF-kB-GFP reporter, GFP fluorescence overnight. inhibition, % at 5 µM. 360,000 tested, 0.86% active;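 active = at least 50% inhibition at 5 µM, scaled per plate between neutral and stimulator controls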;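 note: PAF is a Pseudomonas aeruginosa culture filtrate used as stimulus; plate controls were PAF-stimulated DMSO wells for no effect and unstimulated DMSO wells for full effect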
Active calls of the source: *; ? = inconclusive; nt = no result given.

SMILES	HIF-2a block	LGR2 inh	TWEAK-Fn14 inh	iPSC survival up	KKLEB cytotox	CF NFkB inh
Cn1c(CN2CCCCC2)nc2cc(NC(=O)c3ccccc3Cl)ccc21	-8	-25	52*	0	7	-1
O=C(C1CCCCC1)N1C[C@H]2[C@@H](c3ccccc31)[C@H](CO)N2C(=O)c1ccccc1F	nt	-9	nt	nt	nt	nt
C[C@H](CO)N1C[C@H](C)[C@@H](CN(C)S(=O)(=O)c2ccc(Cl)cc2)Oc2c(NS(C)(=O)=O)cccc2C1=O	nt	0	nt	nt	nt	nt
C=CCOc1ccc2nc(NC(=O)OC)[nH]c2c1	-50	nt	0	-4	-32	34
O=C(NCC(c1ccco1)N1CCCC1)c1ccccc1F (configuration not stated)	-32	-9	53*	-3	4	6
CCC(C)NC(=O)CC(NS(=O)(=O)c1ccc(Cl)cc1)c1ccco1 (configuration not stated)	15	nt	59*	0	6	2
O=C(C[C@H]1C=C[C@@H](NC(=O)Cc2cccnc2)[C@@H](CO)O1)Nc1ccccc1	nt	1	nt	nt	nt	nt
Cc1ccc(NCc2nc3ccccc3n2C)cc1	-234	nt	66*	0	-5	12
Cc1cc(NC(=O)CSc2ccc(-c3nc4cc(C)c(C)cc4[nH]3)cn2)no1	-144	nt	-6	-5	-45	36
Cc1nnc2n(C3CCCCC3)c(=O)c3c4c(sc3n12)COC(C)(C)C4	16	nt	-7	21*	7	12
CC1=CC(=O)C=CC1=Nc1ccc(N(C)C)cc1	-37	-13	67*	1	-5	43
CN(C)P(=O)(Nc1cccc2ccccc12)Nc1cccc2ccccc12	28	11	76*	-2	-7	14
CC(C)NC(=O)Nc1ccc2c(c1)C(=O)N([C@@H](C)CO)C[C@H](C)[C@@H](CN(C)CC1CCCCC1)OCCCC[C@H](C)O2	nt	2	nt	nt	nt	nt
CCCNC(=O)[C@@H]1[C@@H](CO)[C@@H]2Cn3c(ccc(/C=C/c4ccccc4)c3=O)[C@H]1N2C(=O)c1ccccc1	nt	-10	nt	nt	nt	nt
COc1ccccc1C(=O)Nc1ccccc1N1CCOCC1	-10	-13	-4	-2	-5	0
O=C(c1cnc(N2CCN(c3ncccn3)CC2)c2ccccc12)N1CCN(c2ccccn2)CC1	22	nt	49	0	-3	8
C#CCn1c(S(=O)(=O)Cc2ccccc2Cl)nc(-c2ccccc2)c1-c1ccccc1	4	17	-2	-3	-21	9
CC1CCC/C(=N/Nc2nc3ccccc3s2)C1 (configuration not stated)	-184	-28	-6	1	16	-12
Cn1c(=O)c2[nH]c(CCCCCCCCc3nc4ccccc4[nH]3)nc2n(C)c1=O	0	22	70*	4	-14	16
O=C(Nc1cccnc1)c1cc(-c2ccc3c(c2)OCO3)on1	-171	63*	77*	-2	-26	-2
CCC(C)n1c(=S)[nH]c2c(sc3ccc([N+](=O)[O-])cc32)c1=O (configuration not stated)	4	21	23	2	-50	54*
Nc1nc(Cl)nc(N(c2ccccc2)c2ccccc2)n1	15	2	-14	-1	-9	0
CN(C)c1ccc(-c2nnc(-c3cccs3)o2)cc1	-163	16	63*	-2	-20	2
Cc1ccc2occ(/C=N/NC(=O)c3ccc(Cl)cc3)c(=O)c2c1	12	17	42	0	6	46
O=C(c1cnc2c(c1)COc1ccc(Cl)cc1-2)c1ccccc1O	15	-17	26	-3	-4	18
SMILES	HIF-2a block	LGR2 inh	TWEAK-Fn14 inh	iPSC survival up	KKLEB cytotox	CF NFkB inh
O=C1CCCC2=C1C(c1ccc(Br)cc1)c1c([nH]c(=S)[nH]c1=O)N2 (configuration not stated)	14	nt	7	1	1	10
Cc1ccc2nc(NC(=O)C3CCN(S(=O)(=O)c4cccs4)CC3)sc2c1	3	34	80*	9	10	-2
COC(=O)C[C@H]1CC[C@@H]2[C@H](COc3ccc(NC(=O)Nc4ccc(C)cc4)cc3C(=O)N2C)O1	nt	-10	nt	nt	nt	nt
COc1ccc2c3c([nH]c2c1)[C@@H](CO)N(C(=O)CN1CCOCC1)CC31CCN(C(C)=O)CC1	nt	-12	nt	nt	nt	nt
O=c1cc(-c2ccc(O)cc2)oc2ccc3ccccc3c12	72*	100*	102*	0	-61*	-262
O=C(c1ccccc1)N(C(=O)c1ccccc1)c1ncnc2c1C(c1ccccc1)c1c(ccc3ccccc13)O2 (configuration not stated)	21	-1	47	0	-4	56*
COc1ccc2[nH]c3nc(SC(C)C)nnc3c2c1	-161	nt	92*	-2	-11	-15
O=C(NCCCN1CCCCCC1)c1ccc(CS(=O)(=O)Cc2ccccc2F)o1	11	nt	-20	28*	2	6
COC(=O)c1ccccc1NC(=O)c1ccc(-c2ccccc2F)o1	-111	23	-42	2	-67*	59*
COc1ccc(NC(=O)N2CC[C@@H]3[C@@H](CO)N(C)c4ccc(-c5cccc(C(=O)N(C)C)c5)cc4[C@@H]32)cc1	nt	-15	nt	nt	nt	nt
CCOC(=O)OCC(=O)C1(O)CCC2C3CCC4=CC(=O)CCC4(C)C3C(O)CC21C (configuration not stated)	18	-16	5	2	23	68*
NC(=S)N/N=C/c1coc2c(ccc3ccccc32)c1=O	-24	-54	51*	-1	14	-40
Cc1noc(C)c1S(=O)(=O)Nc1cccc2c1O[C@H](CN(C)S(=O)(=O)c1ccc(Cl)cc1)[C@H](C)CN([C@H](C)CO)C2=O	nt	-17	nt	nt	nt	nt
CC1(C)Oc2cc3oc(-c4cc(O)cc(O)c4)cc3cc2CC1O (configuration not stated)	38	82*	76*	-4	-10	-7
C[C@H]1CN([C@@H](C)CO)C(=O)c2cc(-c3ccncc3)cnc2O[C@@H]1CN(C)C(=O)Cc1cccnc1	nt	7	nt	nt	nt	nt
c1ccc(-c2nc3ccccc3[nH]2)cc1	-300	-40	8	-2	-8	11
Cc1nc2c(nc1C)C(=O)c1ccccc1C2=O	-5	39	15	-1	-13	61*
O=C(COc1cccc(Cl)c1)Nc1nc(-c2ccc(S(=O)(=O)N3CCOCC3)cc2)cs1	12	nt	57*	-2	-2	-6
O=C(CCCSc1nc(-c2ccco2)cc(C(F)(F)F)n1)NCC1CCCO1 (configuration not stated)	8	nt	71*	-1	3	0
CCOC(=O)Cc1csc(NC(=O)CC)n1	-15	0	-11	8	-2	-10
C[C@@H]1CN([C@H](C)CO)C(=O)c2cc(C3=CCCC3)cnc2O[C@@H]1CN(C)C(=O)Nc1cccc(F)c1	nt	3	nt	nt	nt	nt
